High-throughput results from PubChem.
In the library only some 2.4% were active in any assay of this set; here they are far more common.
APOBEC3G inh – blocks human APOBEC3G single-stranded DNA deamination | AID 493012 | recombinant A3G, ssDNA deamination FAM/TAMRA fluorescence | hit rate 0.28% among 330,000 | inhibition, % at 20 µM;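 active means inhibition of at least 40% at 20 µM, with no more than 30% in the related APOBEC3A deaminase screen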;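 further: plate controls were DMSO wells with A3G for no effect and wells lacking A3G enzyme for full effect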
Target sequence (Q9HC16 whole entry, looked up): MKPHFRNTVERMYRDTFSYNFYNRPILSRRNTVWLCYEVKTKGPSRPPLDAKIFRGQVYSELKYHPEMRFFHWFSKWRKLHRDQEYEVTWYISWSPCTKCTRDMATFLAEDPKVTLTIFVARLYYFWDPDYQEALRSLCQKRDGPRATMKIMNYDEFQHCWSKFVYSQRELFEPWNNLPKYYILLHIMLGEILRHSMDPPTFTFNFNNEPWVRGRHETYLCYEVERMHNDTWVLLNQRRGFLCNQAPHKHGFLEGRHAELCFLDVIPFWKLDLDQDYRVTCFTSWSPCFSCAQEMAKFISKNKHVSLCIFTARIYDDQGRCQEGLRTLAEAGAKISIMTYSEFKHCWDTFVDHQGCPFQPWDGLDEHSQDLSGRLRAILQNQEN
CendR NRP1 mod – NRP-1/CendR interaction modulation; O14786; FAM-RPARPAR peptide binding to NRP-1, fluorescence polarization; inhibition, % at 25 µM; hit rate 0.85% among 360,000; AID 602438;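 active means inhibition or corrected inhibition above about 18%, plus a signal ratio from 0.5 to 1.5, limit read from the data, passing the limit was not always enough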
APOBEC3A inh – human APOBEC3A DNA deaminase inhibition; P31941; recombinant A3A, FAM/TAMRA ssDNA deamination fluorescence; inhibition, % at 20 µM; hit rate 0.41% among 330,000;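 active means at least 40% inhibition at 20 µM here, with at most 30% in a related deaminase screen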;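 further: plate controls were A3A with DMSO for no effect and wells lacking A3A enzyme for full effect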
ADAM10 inh – inhibitors of human ADAM10. O14672. recombinant ADAM10, EDANS/DABCYL FRET peptide cleavage, 3 h. hit rate 0.62% among 370,000. inhibition, % at 7 µM;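 active means inhibition above a per-campaign cutoff equal to the mean of compounds falling between control-based bounds plus 3 SD, cut at about 20% in these data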;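 further: 0% = DMSO wells while the 100% control is not disclosed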
ADAM17 inh – inhibits human ADAM17 | AID 720648 | recombinant ADAM17, EDANS/DABCYL FRET peptide cleavage | hit rate 0.83% among 370,000 | inhibition, % at 6.95 µM | P78536;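 active means inhibition above the mean of compounds lying between control limits plus 3 SD, set per campaign, cut at about 8.5% in these data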;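 further: 0% = DMSO-only wells as the low control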
The depositor's hits bear a star; . = no result shown.

SMILES | APOBEC3G inh | CendR NRP1 mod | APOBEC3A inh | ADAM10 inh | ADAM17 inh
COc1cccc(-c2ccc3c(c2)C2c4cnnn4-c4ccccc4C(=O)N2CC3)c1 (centres undefined) | . | . | . | -5.9 | -5.8
CCc1ccc(N2C(=O)NC(=O)/C(=C\c3cccn3CCOc3ccc(C(C)C)cc3)C2=O)cc1 | 0.4 | 36.5* | 3.8 | -3.2 | -4.7
COc1ccc(C(c2nnnn2-c2ccc(OC)cc2)N2CCC(n3c(=O)[nH]c4ccccc43)CC2)cc1 (centres undefined) | . | 3.2 | . | 14.7 | 4.6
Cc1ccc(-[n+]2c(Cc3nn(-c4ccccc4)c(C)[n+]3-c3ccc(C)cc3)nn(-c3ccccc3)c2C)cc1 | . | 26.8* | . | -5.8 | -3.6
COc1ccc(/C=N\N=C(N)N)cc1 | -5.5 | 0.1 | -4.7 | 1.3 | 0.2
C[C@]12CC[C@@H]3c4ccc(O)c(O)c4CC[C@H]3[C@@H]1CC[C@@H]2O | 63.9* | -3.1 | -0.9 | 18.5 | 2.7
CCOc1ccc(NC(=O)c2c(O)[nH]c(=O)[nH]c2=O)cc1 | -11.0 | 6.2 | -1.4 | 8.1 | -2.1
O=[N+]([O-])c1nccn1CC(O)CN1CC1 (centres undefined) | . | -2.4 | . | -14.8 | 1.4
COC(=O)C1=C(c2ccc(F)cc2OCc2ccccc2)C[C@@H]2CC[C@H]1N2C(=O)NCc1ccc(F)cc1 | -5.2 | 6.0 | 0.4 | 6.1 | 4.1
O=C(Nc1ccc(Cl)cc1C(=O)c1ccccc1)c1ccccc1 | 5.5 | 24.9* | 2.6 | 7.2 | 2.6
O=C(NC1CCCCC1)N1Cc2cc(Br)ccc2-n2nncc2C1 | . | . | . | -4.8 | -2.4
CSCCC(c1nnnn1C1CCCC1)N1CCC2(CC1)C(=O)NCN2c1ccccc1 (centres undefined) | . | 21.3 | . | -1.3 | -0.2
COc1cc2c(cc1OC)-c1c(OC)c(OC)cc3c1[C@H](C2)N(C)CC3 | -5.2 | 29.2* | 3.8 | -11.8 | -4.0
O=C(COc1ccc2ccccc2c1)N1CCN(Cc2c[nH]c3ccccc23)CC1 | -6.0 | 8.2 | -5.3 | 2.3 | 8.7*
NC(N)=N/N=C/c1ccc(N(c2ccccc2)c2ccccc2)cc1 | 0.5 | 25.0* | 2.3 | -247.5 | -149.1
CN1c2ccc(Br)cc2[C@@H]2NCC[C@@H]2[C@@H]1CO | . | . | . | -190.8 | -43.7
COc1ccccc1N1CCN(Cc2cc(C)c(C)cc2O)CC1 | 1.3 | 1.7 | 0.0 | 5.7 | 1.0
COc1cc(C)c(CN2CCN(c3ccccc3)CC2)cc1C | 1.7 | 36.0* | -0.6 | -9.6 | -3.7
CC(=O)Nc1ccc(OCCF)cc1 | -3.3 | 26.3* | -3.6 | -3.1 | -2.1
CSCCC(c1nnnn1C1CCCCC1)N1CCC2(CC1)C(=O)NCN2c1ccccc1 (centres undefined) | . | 23.7* | . | -2.1 | -3.4
OC(c1cccc(Cl)c1)(c1cccc(Cl)c1)C1CN2CCC1CC2 (centres undefined) | -2.9 | 40.4* | 1.6 | -1.9 | -5.7
CC(C)CCP(=O)(O)O | . | . | . | -1.9 | -1.1
Cc1cccc(C(C)c2cnc[nH]2)c1C (centres undefined) | . | . | . | -5.8 | -0.8
CCCCn1nnnc1C(c1ccccc1)N1CCC2(CC1)C(=O)NCN2c1ccccc1 (centres undefined) | . | 13.8 | . | 1.0 | 3.5
CCC(c1nnnn1C(C)(C)C)N1CCC2(CC1)C(=O)NCN2c1ccccc1 (centres undefined) | . | 30.2* | . | 4.0 | -3.0
SMILES | APOBEC3G inh | CendR NRP1 mod | APOBEC3A inh | ADAM10 inh | ADAM17 inh
O=C1CC=C2C3CC4N(CCC45c4cc(O)c(O)cc4N1C25)CC3=CCBr (centres undefined) | . | 25.8* | . | -2.4 | -0.8
COc1cccc(NC2=NCCS2)c1 | . | . | . | -4.0 | -5.2
COc1ccc(CN2CC=C(c3ccc(F)cc3)CC2)cc1Br | -2.3 | -2.4 | 2.4 | 9.1 | 0.8
CCN(CC)c1ccc(CN2CC=C(c3ccc(F)cc3)CC2)cc1 | -4.1 | 19.6* | 0.0 | 10.8 | 0.8
c1ccc2c(NC3=NCCS3)cccc2c1 | 0.9 | 26.5* | 2.8 | 4.0 | -1.1
O=C(COc1ccc(Br)cc1)N1CCN(Cc2c[nH]c3ccccc23)CC1 | -9.9 | -6.4 | -2.8 | -7.5 | -1.2
CN1CCN(c2ccc([N+](=O)[O-])c(Sc3ccccn3)c2)CC1 | -6.7 | 27.8* | -1.4 | -0.9 | -2.3
